Experimental findings from PubChem BioAssay (NCATS) are described below.

The nature of experiment [1]: Cytotoxicity counterscreen for NFkB agonists and antagonists (AID 624476).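 Note: cells exposed to compound for 48 hours.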 Note: potency is the fitted concentration of half-maximal effect.
Experiment [2] in a line: qHTS Assay for Identification of Small Molecule Agonists for NFkB Signaling Pathway. (AID 624478).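 Note: compounds tested together with TNF alpha at its EC50 of 10 pM; 0% is about no effect.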 In a few lines: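 ME-180 cervical carcinoma, stable NFkB-RE beta-lactamase reporter; 1000 cells/well, overnight attachment; cpd + TNF alpha 10 pM final, 5 h 37 C; LiveBLAzer 2 h RT; FRET 460/530 nm, ex 405 nm.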
Experiment [3] is described as follows: qHTS Assay for Identification of Small Molecule Antagonists for NFkB Signaling Pathway. (AID 624479; calls by dose curve;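 note: pathway stimulated with TNF alpha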; note: potency is the fitted concentration of half-maximal effect).
A short description of experiment [4]: Cell Proliferation Assay against the TMD8 Cell Line (AID 651645).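 Note: cells exposed to compound for 48 h before reading.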 Conditions: TMD8 DLBCL cell line proliferation/viability; at 46.1 µM (top of the series) unless noted. In a few lines: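 Luminescent ATP read-out (CellTiter-Glo, 15 min RT) after 48 h compound exposure of log-growing TMD8 cells at 37C; percent activity scaled between DMSO as 100% and 9.2 uM bortezomib final as 0%.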

Experiment [5] is described as follows: Cell Proliferation Assay against the HBL1 Cell Line (AID 651646).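 Note: cells exposed to compound for 48 h before reading.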 Conditions: HBL1 DLBCL cells; at 46.1 µM (top of the series) unless noted. In a few lines:
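Luminescent ATP read-out (CellTiter-Glo) after 48 h compound exposure of HBL1 cells at 37 °C; percent activity was scaled between DMSO as 100% and 9.2 uM bortezomib (final) as 0%.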

A short description of experiment [6]: Cell Proliferation Assay against the TMD8 Cell Line (Caspase readout at 8 hrs) (AID 651713). The gist of the method:
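Seed log-phase TMD8 cells, add compound by pin tool, incubate 8 h at 37C under 5% CO2, equilibrate to room temperature, add Caspase-Glo, wait 15 min, read luminescence; percent activity uses DMSO and 9.2 uM bortezomib controls.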

Experiment [7] addresses Tyrosine-protein kinase Yes (Homo sapiens) (UniProt P07947). The experiment in a line: qHTS for small molecule inhibitors of Yes1 kinase: Primary Screen (AID 686947).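 Note: plate controls were DMSO with enzyme for no effect and no-enzyme DMSO wells for full effect; nearly all actives have a fitted effect of over 60% in size.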 In a few lines:
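Yes1 (4 nM) preincubated 20 min with compound, then 60 min room-temperature reaction with 0.1 mM ATP and 0.3 mg/mL poly(E4Y) in pH 7.5 Tris, 10 mM MgCl2. ADP measured by ADP-Glo luminescence, normalised to enzyme/no-enzyme controls.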

Experiment [8] in a line: qHTS for small molecule inhibitors of Yes1 kinase: Counter Assay (AID 686950).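 Note: no kinase present so only ADP-Glo detection of a fixed ADP amount is tested; luminescence from ADP-Glo reporting ADP in a fixed ATP and ADP mixture; 0% = DMSO wells with ATP plus ADP and -100% = ATP-only wells without ADP.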 In a few lines: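 Luminescence read-out from ADP-Glo quantifies a fixed ADP amount (0.02 mM ADP with 0.08 mM ATP) after 60 min at room temperature; signal is normalized between DMSO wells with ATP/ADP and with 0.1 mM ATP alone.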
A short description of experiment [9]: Cell Proliferation Assay against the TMD8 Cell Line (Caspase readout at 16 hrs) (AID 651712). The gist of the method: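 Apoptotic response of TMD8 cells was judged from caspase 3/7 activation following a 16 hour compound incubation at 37 °C. Luminescent signal was converted to percent activity, with DMSO set as 0% and 9.2 uM final bortezomib as 100%.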

Records with an inconclusive call do not appear. The source made the active and inactive calls. Unless noted, calls come from the whole dose curve; as a rule, active = well fitted curve in the direction sought with a large enough effect; inconclusive = small, poorly fitted or top-dose-only effect, or another doubt; inactive = no such curve, though single readings can be large; an effect the other way counts as inactive or inconclusive.

Tyrosine-protein kinase Yes (Homo sapiens), sequence (P07947 whole entry, looked up): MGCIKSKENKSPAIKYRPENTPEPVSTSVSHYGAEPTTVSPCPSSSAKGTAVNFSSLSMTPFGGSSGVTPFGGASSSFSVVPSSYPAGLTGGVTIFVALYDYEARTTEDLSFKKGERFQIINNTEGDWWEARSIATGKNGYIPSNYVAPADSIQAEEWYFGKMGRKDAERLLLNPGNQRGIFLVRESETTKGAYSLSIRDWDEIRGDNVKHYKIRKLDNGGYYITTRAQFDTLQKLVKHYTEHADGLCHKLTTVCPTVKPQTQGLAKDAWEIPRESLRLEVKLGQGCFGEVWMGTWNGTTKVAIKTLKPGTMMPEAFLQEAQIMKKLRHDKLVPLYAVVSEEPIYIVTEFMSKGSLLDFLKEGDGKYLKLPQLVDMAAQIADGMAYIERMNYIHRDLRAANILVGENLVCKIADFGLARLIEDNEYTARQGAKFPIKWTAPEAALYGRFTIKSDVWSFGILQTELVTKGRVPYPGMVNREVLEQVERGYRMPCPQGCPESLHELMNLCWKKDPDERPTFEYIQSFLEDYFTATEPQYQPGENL

Consider `COc1nc(-c2ccc3c(c2)OCO3)n(-c2ccc(NC(=O)CSc3ccccc3)cc2)n1`, for which the Potency entry in [1], in [3], in experiment [6] and in experiment [7] was “inactive” in each case. Besides, the molecule was classed as inactive in experiment [2] and in experiment [8]. Moreover, the viability (% of control) in experiment [4] was 60.1%. Besides, in experiment [5], the viability, percent of control stood at 68.5%.

With `O=S(=O)(N=Cc1c(O)ccc2ccccc12)c1cccs1`, the Potency result in [1], in experiment [3], in experiment [6] and in experiment [7] was “inactive” throughout. Besides, the call in [2] and in experiment [8] was inactive. Further, the viability (% of control) in [4] is 49.7%. Besides, the viability, percent of control in experiment [5] is 72.6%.

`CC(C)c1onc(-c2c(Cl)cccc2Cl)c1COc1ccc(/C=C/c2cccc(C(=O)O)c2)c(Cl)c1`: the Potency was 11.8 µM (active) in experiment [1] and 21.1 µM (active) in [3]. Also, the outcome in experiment [2] and in experiment [8] was inactive. Besides, in experiment [4], the viability (% of control) was 89.6%. The viability, percent of control in experiment [5] was determined as 75.2%. Besides, the Potency result in experiment [6] is “inactive”.

For the molecule `Cn1c(=O)c(F)c(Nc2ccc(I)cc2F)c2c(=O)n(C[C@@H](O)CO)cnc21`, the Potency result in [1], in experiment [3], in [9] and in [7] was “inactive” each time. For the same molecule, the molecule was called inactive in experiment [2] and in experiment [8]. In experiment [4], the viability (% of control) was found to be 63.3%. In addition, the viability, percent of control in experiment [5] amounted to 38.3%.

In the case of `COc1cc(Oc2ccnc3cc(OC)c(OC)cc23)ccc1NC(=O)NC(C)c1nccs1` (stereo not drawn), the Potency entry in experiment [1] is “inactive”. The molecule was classed as inactive in experiment [2] and in experiment [8]. In addition, in experiment [3], the Potency was 16.8 µM (active). Moreover, the viability (% of control) in experiment [4] is 69%. For the same molecule, the viability, percent of control in experiment [5] is 59.4%.

As for `OCCn1cc(-c2cnc3nnn(Cc4ccc5ncccc5c4)c3n2)cn1`, the Potency result in experiment [1], in [3], in experiment [9], in experiment [6] and in experiment [7] was “inactive” in each case. The molecule was called inactive in [2] and in experiment [8]. In [4], the viability (% of control) worked out at 75.8%. In addition, the viability, percent of control in [5] came to 79.7%.

Consider `COc1ccc(-c2ccc3c(N4CCOC[C@H]4C)nc(N4CCOC[C@H]4C)nc3n2)cc1CO`, for which the Potency entry in experiment [1], in experiment [3], in experiment [6] and in experiment [7] was “inactive” each time. The outcome in [2] and in experiment [8] was inactive. The viability (% of control) in [4] came out at 25%. Further, the viability, percent of control in experiment [5] stood at 57.8%.

With `CS(=O)(=O)c1ccc(C(=O)Nc2ccc(Cl)c(-c3ccccn3)c2)c(Cl)c1`, the Potency result in experiment [1], in [3], in experiment [9], in experiment [6] and in experiment [7] was “inactive” each time. In addition, the call in [2] and in experiment [8] was inactive. Moreover, the viability (% of control) in experiment [4] is 93.4%. Also, the viability, percent of control in experiment [5] was 99.4%.

With `Cc1cc(-c2ccc(CC(=O)Nc3ccc(-c4cccnc4)cc3)cc2)ccn1`, the Potency result in experiment [1], in experiment [3] and in experiment [7] was “inactive” each time. The call in experiment [2] and in [8] was inactive. Moreover, the viability (% of control) in [4] was found to be 62.3%. Further, the viability, percent of control in experiment [5] worked out at 101%.

On to `Clc1ccc(Nc2nnc(Cc3ccncc3)c3ccccc23)cc1`, for which the Potency result in [1], in [3] and in experiment [6] was “inactive” in each case. The outcome in [2] and in experiment [8] was inactive. In experiment [4], the viability (% of control) is 90.1%. Further, in [5], the viability, percent of control was found to be 66.3%.

Regarding `Nc1nccc(-c2ccc3noc(-c4ccc(Cl)cc4)c3c2)n1`, the Potency result in [1], in [9], in [6] and in [7] was “inactive” in each case. In addition, the result in experiment [2] and in experiment [8] was inactive. Also, in experiment [3], the Potency was 3.75 µM (active). Also, the viability (% of control) in experiment [4] was determined as 81.3%. Also, the viability, percent of control in experiment [5] stood at 109%.

Take `O=C(O)CCc1ccc(NCc2cccc(Oc3ccccc3)c2)cc1`: the Potency result in experiment [1], in [3], in [9], in [6] and in experiment [7] was “inactive” in each case. Also, the result in experiment [2] and in experiment [8] was inactive. In addition, in [4], the viability (% of control) was determined as 107%. Moreover, in [5], the viability, percent of control was determined as 95.9%.

Take `OC[C@H](Cc1ccccc1)Nc1nc(Oc2ccc3c(c2)CCC3)nc2c1ncn2Cc1ccc(-c2ccccc2)cc1`: the Potency entry in [1], in experiment [3] and in experiment [7] was “inactive” throughout. For the same molecule, the molecule was classed as inactive in experiment [2] and in experiment [8]. Further, in experiment [4], the viability (% of control) turned out to be 54.4%. Besides, the viability, percent of control in [5] is 35.2%.

In the case of `CC1(C)Cc2c(-c3ccccc3)c(-c3ccc(Cl)cc3)c(CC(=O)O)n2C1`, the Potency in experiment [1] is 20.9 µM (active); in experiment [3], 21.1 µM (active). Moreover, the molecule was classed as inactive in experiment [2] and in [8]. In [5], the viability, percent of control worked out at 35.6%. The Potency entry in [7] was “inactive”.
